{
  "source": "ChEMBL document CHEMBL2218924",
  "about": "“A broad activity screen in support of a chemogenomic map for kinase signalling research and drug discovery” (Biochem J, 2013)",
  "key": {"[1]": {"biological_target": "T1, Serine/threonine-protein kinase TBK1 (Homo sapiens) (UniProt Q9UHD2)", "T1 sequence (whole entry)": "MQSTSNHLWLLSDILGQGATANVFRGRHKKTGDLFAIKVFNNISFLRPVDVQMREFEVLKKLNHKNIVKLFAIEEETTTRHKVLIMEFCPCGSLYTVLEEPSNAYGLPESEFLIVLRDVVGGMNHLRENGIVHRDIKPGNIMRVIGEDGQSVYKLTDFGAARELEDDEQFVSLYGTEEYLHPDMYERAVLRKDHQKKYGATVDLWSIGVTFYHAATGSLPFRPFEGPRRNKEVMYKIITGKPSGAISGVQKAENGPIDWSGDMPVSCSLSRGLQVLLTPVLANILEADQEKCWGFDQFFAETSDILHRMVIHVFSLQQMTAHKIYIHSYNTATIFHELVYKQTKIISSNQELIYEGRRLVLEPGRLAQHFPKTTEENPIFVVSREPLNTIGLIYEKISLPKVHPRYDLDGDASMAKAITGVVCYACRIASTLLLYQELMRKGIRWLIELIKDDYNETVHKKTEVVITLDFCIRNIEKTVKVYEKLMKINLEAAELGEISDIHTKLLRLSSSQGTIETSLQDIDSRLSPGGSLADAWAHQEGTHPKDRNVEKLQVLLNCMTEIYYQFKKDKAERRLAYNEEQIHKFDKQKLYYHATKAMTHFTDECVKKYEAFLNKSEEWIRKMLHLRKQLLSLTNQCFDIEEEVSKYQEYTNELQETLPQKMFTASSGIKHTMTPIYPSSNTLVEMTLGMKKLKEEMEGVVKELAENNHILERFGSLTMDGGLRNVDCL", "conditions": "at 10 µM"}, "[2]": {"biological_target": "T2, TGF-beta receptor type-1 (Homo sapiens) (UniProt P36897)", "T2 sequence (whole entry)": "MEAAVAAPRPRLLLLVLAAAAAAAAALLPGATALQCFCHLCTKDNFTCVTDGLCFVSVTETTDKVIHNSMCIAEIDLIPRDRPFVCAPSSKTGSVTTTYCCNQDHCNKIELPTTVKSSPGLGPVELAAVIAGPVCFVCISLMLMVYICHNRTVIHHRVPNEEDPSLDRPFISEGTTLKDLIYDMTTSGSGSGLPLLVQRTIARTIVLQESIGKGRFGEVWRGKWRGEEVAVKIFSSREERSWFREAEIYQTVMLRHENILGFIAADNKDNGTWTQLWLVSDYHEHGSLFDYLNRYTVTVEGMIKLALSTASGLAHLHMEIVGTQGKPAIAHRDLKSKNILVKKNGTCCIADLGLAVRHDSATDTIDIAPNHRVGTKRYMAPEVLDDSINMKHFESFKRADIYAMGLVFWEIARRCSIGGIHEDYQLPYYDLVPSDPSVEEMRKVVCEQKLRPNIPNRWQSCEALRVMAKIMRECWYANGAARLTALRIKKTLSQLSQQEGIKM", "conditions": "at 1 µM"}, "[3]": {"biological_target": "T2, TGF-beta receptor type-1 (Homo sapiens)", "conditions": "at 10 µM"}, "[4]": {"biological_target": "Insulin-like growth factor 1 receptor (Homo sapiens) (UniProt P08069)", "sequence (P08069 31-736 limits assumed)": "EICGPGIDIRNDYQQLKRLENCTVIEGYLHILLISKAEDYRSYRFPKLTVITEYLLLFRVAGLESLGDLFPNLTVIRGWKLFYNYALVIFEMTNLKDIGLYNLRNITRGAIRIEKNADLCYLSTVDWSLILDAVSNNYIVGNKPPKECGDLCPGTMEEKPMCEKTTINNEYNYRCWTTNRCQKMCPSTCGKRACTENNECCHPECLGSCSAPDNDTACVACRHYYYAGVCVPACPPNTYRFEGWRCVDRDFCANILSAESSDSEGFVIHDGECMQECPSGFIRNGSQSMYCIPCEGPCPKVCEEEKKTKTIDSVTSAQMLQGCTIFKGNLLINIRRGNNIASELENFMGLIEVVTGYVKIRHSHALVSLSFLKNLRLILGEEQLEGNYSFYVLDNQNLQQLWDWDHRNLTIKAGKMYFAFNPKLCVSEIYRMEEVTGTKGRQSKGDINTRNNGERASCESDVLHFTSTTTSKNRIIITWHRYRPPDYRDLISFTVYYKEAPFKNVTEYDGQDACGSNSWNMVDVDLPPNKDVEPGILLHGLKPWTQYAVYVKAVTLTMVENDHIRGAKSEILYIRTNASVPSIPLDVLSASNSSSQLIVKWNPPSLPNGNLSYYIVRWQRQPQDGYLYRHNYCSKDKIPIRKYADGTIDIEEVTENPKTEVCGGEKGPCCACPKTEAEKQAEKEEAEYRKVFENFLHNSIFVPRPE", "sequence (P08069 741-1367 limits assumed)": "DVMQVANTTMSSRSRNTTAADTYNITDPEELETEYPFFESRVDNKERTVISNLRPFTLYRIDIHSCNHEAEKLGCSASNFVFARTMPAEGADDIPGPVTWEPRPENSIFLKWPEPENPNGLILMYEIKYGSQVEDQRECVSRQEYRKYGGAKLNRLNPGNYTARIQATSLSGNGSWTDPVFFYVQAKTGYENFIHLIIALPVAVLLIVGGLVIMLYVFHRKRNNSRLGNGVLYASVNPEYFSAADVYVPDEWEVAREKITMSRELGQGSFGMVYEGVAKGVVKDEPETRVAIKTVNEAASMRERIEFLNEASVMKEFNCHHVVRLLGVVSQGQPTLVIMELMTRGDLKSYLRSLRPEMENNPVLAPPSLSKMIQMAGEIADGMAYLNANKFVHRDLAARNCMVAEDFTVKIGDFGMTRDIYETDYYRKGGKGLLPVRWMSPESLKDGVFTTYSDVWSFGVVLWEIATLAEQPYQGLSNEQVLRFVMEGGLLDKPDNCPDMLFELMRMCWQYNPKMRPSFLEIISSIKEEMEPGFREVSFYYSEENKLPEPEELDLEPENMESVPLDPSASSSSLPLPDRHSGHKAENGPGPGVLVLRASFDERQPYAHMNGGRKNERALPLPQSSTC", "conditions": "at 1 µM"}, "[5]": {"biological_target": "Insulin-like growth factor 1 receptor (Homo sapiens) (UniProt P08069)", "conditions": "at 10 µM"}, "[6]": {"biological_target": "T3, Inhibitor of nuclear factor kappa-B kinase subunit alpha (Homo sapiens) (UniProt O15111)", "T3 sequence (whole entry)": "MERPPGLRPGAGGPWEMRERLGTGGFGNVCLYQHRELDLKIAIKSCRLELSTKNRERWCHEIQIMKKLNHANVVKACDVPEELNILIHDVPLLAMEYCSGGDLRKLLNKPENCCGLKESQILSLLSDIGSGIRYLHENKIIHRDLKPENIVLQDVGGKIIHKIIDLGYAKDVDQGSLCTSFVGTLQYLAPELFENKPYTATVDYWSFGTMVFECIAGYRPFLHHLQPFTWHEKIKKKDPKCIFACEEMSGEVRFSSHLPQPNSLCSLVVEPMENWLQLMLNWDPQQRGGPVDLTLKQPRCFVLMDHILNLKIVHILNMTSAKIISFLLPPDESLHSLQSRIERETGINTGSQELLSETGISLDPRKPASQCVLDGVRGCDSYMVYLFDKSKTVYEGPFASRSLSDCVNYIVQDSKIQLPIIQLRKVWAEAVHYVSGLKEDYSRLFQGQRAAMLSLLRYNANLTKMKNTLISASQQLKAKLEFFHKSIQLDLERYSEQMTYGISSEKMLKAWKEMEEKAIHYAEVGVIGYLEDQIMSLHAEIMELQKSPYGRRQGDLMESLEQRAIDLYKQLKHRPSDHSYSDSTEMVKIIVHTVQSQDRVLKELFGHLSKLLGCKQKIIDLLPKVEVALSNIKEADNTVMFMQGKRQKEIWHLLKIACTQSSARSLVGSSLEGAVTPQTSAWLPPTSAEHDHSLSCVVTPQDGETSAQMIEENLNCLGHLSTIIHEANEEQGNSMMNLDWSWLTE", "conditions": "at 1 µM"}, "[7]": {"biological_target": "T3, Inhibitor of nuclear factor kappa-B kinase subunit alpha (Homo sapiens)", "conditions": "at 10 µM"}, "[8]": {"biological_target": "T4, Inhibitor of nuclear factor kappa-B kinase subunit beta (Homo sapiens) (UniProt O14920)", "T4 sequence (whole entry)": "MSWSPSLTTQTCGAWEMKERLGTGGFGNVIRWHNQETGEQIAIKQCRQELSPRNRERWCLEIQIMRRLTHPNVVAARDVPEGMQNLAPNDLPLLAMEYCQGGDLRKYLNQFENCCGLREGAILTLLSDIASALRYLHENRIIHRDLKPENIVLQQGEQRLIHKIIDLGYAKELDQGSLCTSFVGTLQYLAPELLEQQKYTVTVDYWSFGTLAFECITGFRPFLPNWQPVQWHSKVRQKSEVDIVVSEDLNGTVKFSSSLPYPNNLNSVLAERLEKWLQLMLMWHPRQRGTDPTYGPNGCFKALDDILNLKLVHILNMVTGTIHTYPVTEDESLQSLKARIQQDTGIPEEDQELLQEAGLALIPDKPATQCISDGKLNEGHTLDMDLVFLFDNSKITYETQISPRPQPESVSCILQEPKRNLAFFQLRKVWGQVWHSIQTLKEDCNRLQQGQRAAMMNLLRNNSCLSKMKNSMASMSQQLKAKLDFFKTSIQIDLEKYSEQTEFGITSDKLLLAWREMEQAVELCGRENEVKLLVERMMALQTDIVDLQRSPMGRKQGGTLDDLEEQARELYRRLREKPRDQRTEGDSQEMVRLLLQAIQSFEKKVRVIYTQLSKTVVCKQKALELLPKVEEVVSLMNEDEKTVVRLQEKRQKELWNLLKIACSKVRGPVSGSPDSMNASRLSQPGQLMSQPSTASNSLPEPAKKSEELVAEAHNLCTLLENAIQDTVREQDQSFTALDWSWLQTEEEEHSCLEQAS", "conditions": "at 1 µM"}, "[9]": {"biological_target": "T4, Inhibitor of nuclear factor kappa-B kinase subunit beta (Homo sapiens)", "conditions": "at 10 µM"}, "[10]": {"biological_target": "Insulin receptor (Homo sapiens) (UniProt P06213)", "sequence (P06213 28-758 limits assumed)": "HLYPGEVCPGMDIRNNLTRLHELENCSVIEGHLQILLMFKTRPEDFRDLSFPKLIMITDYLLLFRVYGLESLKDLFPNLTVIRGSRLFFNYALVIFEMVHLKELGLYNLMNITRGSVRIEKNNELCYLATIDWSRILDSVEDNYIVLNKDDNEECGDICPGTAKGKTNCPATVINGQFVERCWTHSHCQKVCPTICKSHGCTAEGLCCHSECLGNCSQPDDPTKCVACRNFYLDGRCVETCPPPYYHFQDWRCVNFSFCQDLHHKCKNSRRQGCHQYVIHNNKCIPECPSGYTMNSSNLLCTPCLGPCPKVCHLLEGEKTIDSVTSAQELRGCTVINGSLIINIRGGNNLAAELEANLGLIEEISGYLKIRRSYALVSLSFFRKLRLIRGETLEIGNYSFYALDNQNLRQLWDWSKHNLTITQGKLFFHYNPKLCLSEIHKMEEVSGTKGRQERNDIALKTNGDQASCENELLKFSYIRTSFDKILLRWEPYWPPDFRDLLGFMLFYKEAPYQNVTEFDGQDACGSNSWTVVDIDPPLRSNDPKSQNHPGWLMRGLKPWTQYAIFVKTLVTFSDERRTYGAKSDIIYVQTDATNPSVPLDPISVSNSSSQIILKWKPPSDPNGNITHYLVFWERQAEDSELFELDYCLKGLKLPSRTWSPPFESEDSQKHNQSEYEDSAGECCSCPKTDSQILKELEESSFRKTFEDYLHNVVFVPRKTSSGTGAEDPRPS", "sequence (P06213 763-1382 limits assumed)": "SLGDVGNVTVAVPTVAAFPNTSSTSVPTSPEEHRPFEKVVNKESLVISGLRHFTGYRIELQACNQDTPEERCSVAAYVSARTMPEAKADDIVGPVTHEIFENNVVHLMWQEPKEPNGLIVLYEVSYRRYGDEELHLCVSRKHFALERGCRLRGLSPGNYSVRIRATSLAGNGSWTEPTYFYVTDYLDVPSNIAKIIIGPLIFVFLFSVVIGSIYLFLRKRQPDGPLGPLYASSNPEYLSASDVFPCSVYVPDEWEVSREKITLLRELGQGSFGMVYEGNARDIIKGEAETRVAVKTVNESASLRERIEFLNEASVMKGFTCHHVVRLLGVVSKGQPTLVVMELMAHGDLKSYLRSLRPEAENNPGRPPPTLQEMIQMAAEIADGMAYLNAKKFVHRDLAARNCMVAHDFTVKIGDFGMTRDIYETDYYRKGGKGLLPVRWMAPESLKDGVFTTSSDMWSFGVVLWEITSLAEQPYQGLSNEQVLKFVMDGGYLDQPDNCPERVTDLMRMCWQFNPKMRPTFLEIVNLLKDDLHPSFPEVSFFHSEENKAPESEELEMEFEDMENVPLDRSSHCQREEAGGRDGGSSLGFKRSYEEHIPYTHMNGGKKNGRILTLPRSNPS", "conditions": "at 1 µM"}},
  "data": [
    {"compound": "CCC(=O)Nc1ccc2ncnc(Nc3cccc(Br)c3)c2c1", "values": [
      {"measurement": "residual activity", "setting": "[1]", "value": 68, "unit": "%"},
      {"measurement": "residual activity", "setting": "[2]", "value": 75, "unit": "%"},
      {"measurement": "residual activity", "setting": "[3]", "value": 94, "unit": "%"},
      {"measurement": "residual activity", "setting": "[4]", "value": 97, "unit": "%"},
      {"measurement": "residual activity", "setting": "[5]", "value": 102, "unit": "%"},
      {"measurement": "residual activity", "setting": "[6]", "value": 121, "unit": "%"},
      {"measurement": "residual activity", "setting": "[7]", "value": 125, "unit": "%"},
      {"measurement": "residual activity", "setting": "[8]", "value": 112, "unit": "%"},
      {"measurement": "residual activity", "setting": "[9]", "value": 97, "unit": "%"},
      {"measurement": "residual activity", "setting": "[10]", "value": 110, "unit": "%"}
    ]}
  ]
}
